From PubChem BioAssay come the findings set out here.

Experiment [1] can be described thus: SU-DIPG-XXV glioma cell viability, MIPE5.0 library, qHTS (AID 1347068; cut-off not given, nearly all actives have IC50 up to about 30 µM;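 on IC50: cells exposed to compound for 48 hours before viability readout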).
A short description of experiment [2]: ovarian cancer cell viability with rucaparib, profiling panel, oncology-focused library, rucaparib conditional (AID 1508598). To be noted: patient-derived ovarian cancer cells, CellTiter-Glo viability, 144 h, stronger effect = lower value. Background: In ATP-based viability assays light output follows the ATP content of the culture.
A short description of experiment [3]: growth inhibition of DIPG glioma cells, dose response, cell-based, SU-DIPG-XIII, MIPE4.0, CellTiter-Glo, qHTS (AID 1347061; cut-off not given, nearly all actives have AC50 up to about 37 µM;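 further: cells exposed to compound for 48 hours before readout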). To be noted: SU-DIPG-XIII viability, CellTiter-Glo ATP luminescence.
Experiment [4] is described as follows: growth inhibition of DIPG glioma cells, dose response, cell-based, JHH-DIPG-1, MIPE4.0, CellTiter-Glo, qHTS (AID 1347062; cut-off not given, nearly all actives have AC50 up to about 27 µM). Particulars: JHH-DIPG-1 viability, CellTiter-Glo ATP luminescence.
Experiment [5] can be described thus: growth inhibition of DIPG glioma cells, dose response, cell-based, SU-DIPG-IV, MIPE4.0, CellTiter-Glo, qHTS (AID 1347063; cut-off not given, nearly all actives have AC50 up to about 30 µM;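 further: compound exposure lasted 48 hours before the viability readout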). Particulars: SU-DIPG-IV viability, CellTiter-Glo ATP luminescence.
Experiment [6] in a line: growth inhibition of DIPG glioma cells, dose response, cell-based, SU-DIPG-XIII, MIPE5.0, CellTiter-Glo, qHTS (AID 1347064; cut-off not given, nearly all actives have AC50 up to about 23 µM). Particulars: SU-DIPG-XIII viability, CellTiter-Glo ATP luminescence.
Experiment [7] is described as follows: viability loss in pontine glioma line – cell-based, SU-DIPG-XXV, MIPE5.0, CellTiter-Glo, qHTS, dose response (AID 1347065; cut-off not given, nearly all actives have AC50 up to about 26 µM;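 further: cells exposed to compound for 48 hours before ATP readout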). To be noted: CellTiter-Glo ATP luminescence.
Experiment [8] is described as follows: SU-DIPG-VI glioma cell viability, MIPE4.0 library, CellTiter-Glo luminescence, qHTS (AID 1347066; cut-off not given, nearly all actives have AC50 up to about 30 µM;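 further: cells exposed to compound for 48 hours before readout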). Particulars: CellTiter-Glo ATP luminescence.
A short description of experiment [9]: JHH-DIPG-1 glioma cell viability, MIPE5.0 library, CellTiter-Glo luminescence, qHTS (AID 1347067; cut-off not given, nearly all actives have AC50 up to about 26 µM;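 further: cells exposed to compound for 48 hours before readout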). Particulars: JHH-DIPG-1 glioma viability, CellTiter-Glo ATP luminescence.
A short description of experiment [10]: sensitizers of A549 cells to miR-34 induction, primary screen, imaging, A549 dox-inducible miR-34, nuclei and caspase counts (AID 1347080;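 active means compounds whose cell count with miR-34 switched on is under 0.7 times the count with it off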). Particulars: A549 miR-34 inducible, Hoechst nuclei count, 48 h.
Experiment [11] in a line: survival rescue of mitochondrial mutant cells in low glucose, primary screen, MELAS cybrids, Rieske KO mouse fibroblasts, CellTiter-Glo (AID 1508586;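 active means mean z-score across replicates of 1.96 or higher in either the MELAS or the Rieske mutant cell line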;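 further: z relative to plate mean and SD of compound and empty wells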).

Records with an inconclusive call do not appear. The source made the active and inactive calls.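 How the source made its calls, unless noted: active means normalized viability below 100% at a tested concentration; inactive means the rest.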

With `Cc1cc2c(F)c(Oc3ncnn4cc(OC[C@@H](C)O)c(C)c34)ccc2[nH]1`, the 50% inhibitory concentration (IC50) in experiment [1] was 14.8 µM (active). Besides, the viability is 117% (inactive) in [2] (at 0.000305 µM, OCI-C5x cells, with rucaparib 10 µM, 100% = cells with rucaparib alone); 131% (inactive) in [2] (at 0.000305 µM, OCI-C5x cells, without rucaparib); 112% (inactive) in experiment [2] (at 0.000305 µM, OCI-P5x cells, with rucaparib 20 µM, 100% = cells with rucaparib alone); 105% (inactive) in experiment [2] (at 0.000305 µM, OCI-P5x cells, without rucaparib); 131% (inactive) in experiment [2] (at 0.00122 µM, OCI-C5x cells, with rucaparib 10 µM, 100% = cells with rucaparib alone); 128% (inactive) in [2] (at 0.00122 µM, OCI-C5x cells, without rucaparib). In addition, the viability in experiment [2] (at 0.00122 µM, OCI-P5x cells, with rucaparib 20 µM, 100% = cells with rucaparib alone) was 112% (inactive); in experiment [2] (at 0.00122 µM, OCI-P5x cells, without rucaparib), 109% (inactive); in experiment [2] (at 0.00488 µM, OCI-C5x cells, with rucaparib 10 µM, 100% = cells with rucaparib alone), 125% (inactive); in [2] (at 0.00488 µM, OCI-C5x cells, without rucaparib), 126% (inactive); in experiment [2] (at 0.00488 µM, OCI-P5x cells, with rucaparib 20 µM, 100% = cells with rucaparib alone) it was 108% (inactive); in [2] (at 0.00488 µM, OCI-P5x cells, without rucaparib) it was 99.9% (active). Further, the viability was 111% (inactive) in experiment [2] (at 0.0195 µM, OCI-C5x cells, with rucaparib 10 µM, 100% = cells with rucaparib alone); 124% (inactive) in [2] (at 0.0195 µM, OCI-C5x cells, without rucaparib); 110% (inactive) in [2] (at 0.0195 µM, OCI-P5x cells, with rucaparib 20 µM, 100% = cells with rucaparib alone); 102% (inactive) in experiment [2] (at 0.0195 µM, OCI-P5x cells, without rucaparib); 123% (inactive) in experiment [2] (at 0.0781 µM, OCI-C5x cells, with rucaparib 10 µM, 100% = cells with rucaparib alone); 141% (inactive) in experiment [2] (at 0.0781 µM, OCI-C5x cells, without rucaparib). Further, the viability in experiment [2] (at 0.0781 µM, OCI-P5x cells, with rucaparib 20 µM, 100% = cells with rucaparib alone) is 99% (active); in experiment [2] (at 0.0781 µM, OCI-P5x cells, without rucaparib), 108% (inactive); in experiment [2] (at 0.313 µM, OCI-C5x cells, with rucaparib 10 µM, 100% = cells with rucaparib alone), 122% (inactive); in experiment [2] (at 0.313 µM, OCI-C5x cells, without rucaparib), 129% (inactive); in [2] (at 0.313 µM, OCI-P5x cells, with rucaparib 20 µM, 100% = cells with rucaparib alone) it was 113% (inactive); in experiment [2] (at 0.313 µM, OCI-P5x cells, without rucaparib), 106% (inactive). The viability is 117% (inactive) in [2] (at 1.25 µM, OCI-C5x cells, with rucaparib 10 µM, 100% = cells with rucaparib alone); 135% (inactive) in experiment [2] (at 1.25 µM, OCI-C5x cells, without rucaparib); 109% (inactive) in [2] (at 1.25 µM, OCI-P5x cells, with rucaparib 20 µM, 100% = cells with rucaparib alone); 102% (inactive) in experiment [2] (at 1.25 µM, OCI-P5x cells, without rucaparib); 122% (inactive) in experiment [2] (at 5 µM, OCI-C5x cells, with rucaparib 10 µM, 100% = cells with rucaparib alone); 139% (inactive) in experiment [2] (at 5 µM, OCI-C5x cells, without rucaparib). Further, the viability in [2] (at 5 µM, OCI-P5x cells, with rucaparib 20 µM, 100% = cells with rucaparib alone) is 109% (inactive); in [2] (at 5 µM, OCI-P5x cells, without rucaparib), 97.4% (active).

In the case of `Cc1cn([C@@H]2C[C@@H](O)[C@H](CO)O2)c(=O)[nH]c1=O`, the call in [3], in [4], in experiment [5], in experiment [6], in experiment [7] and in [8] was inactive. The compound was classed as inactive in [9] and in [1].

In the case of `C[C@@H]1C(=O)O[C@H]2CC34[C@H]5C[C@@H](C(C)(C)C)C36[C@@H](OC(=O)[C@@H]6O)O[C@@]4(C(=O)O5)[C@]21O` (stereo partly specified), the call in [3], in experiment [4], in experiment [5], in [6], in experiment [7] and in experiment [8] was inactive. Moreover, in experiment [9], the compound was classed as inactive.

Turning to `CC(=O)N1CCN(CCOc2ccc(C3CCN(C4=Nn5c(nnc5C(F)(F)F)CC4)CC3)cc2)CC1`, the fold change was 0.859 (inactive) in [10] (stronger effect = lower value, cell number ratio, induced over uninduced) and 0.882 in experiment [10] (measured here: relative caspase fold change +Dox/-Dox). In addition, the cell count is 5930 in experiment [10] (measured here: total cells with miR-34 induction, stronger effect = lower value) and 6900 in [10] (measured here: total cells without miR-34 induction). For the same compound, the z-score in experiment [11] (MELAS cybrid survival, CellTiter-Glo 48 h, stronger effect = higher value) was -0.00811 (inactive); in experiment [11] (Rieske KO mouse fibroblast survival, CellTiter-Glo 72 h), -0.339.

Turning to `O=C(CO)N1CCC(c2[nH]nc(-c3ccc(Cl)cc3)c2-c2ccncn2)CC1`, the outcome in experiment [3], in experiment [4], in experiment [5], in experiment [6], in [7] and in experiment [8] was inactive. The result in experiment [1] was inactive.

For the compound `CO[C@H]1C(=O)[C@]2(C)[C@@H](OC)C[C@H]3OC[C@@]3(OC(C)=O)[C@H]2[C@H](OC(=O)c2ccccc2)[C@]2(O)C[C@H](OC(=O)[C@H](O)[C@@H](NC(=O)OC(C)(C)C)c3ccccc3)C(C)=C1C2(C)C`, the compound was classed as inactive in experiment [3], in experiment [4], in [5], in [6], in [8] and in [9]. Besides, in experiment [7], the AC50 is 0.00186 µM (active).

`O=C1c2c(O)cc(O)cc2O[C@H](c2cc(O)c(O)c(O)c2)[C@H]1O`: the outcome in [3], in experiment [4] and in experiment [5] was inactive.

A word on the IC50: it is the concentration that gives 50% inhibition. As a reminder, the viability is a read-out of living cells in per cent, often relative to untreated cells. In general, AC50 refers to the midpoint of the concentration-response curve, whichever way the signal moves.
